Data taken from PubChem BioAssay (Tox21).
Results filed as inconclusive are left out. Entries that show only a call come without a potency. A number with no mark means an inactive call. The source made the active and inactive calls. Calls follow the shape of the dose curve; as a rule, active = well fitted curve in the direction sought with a large enough effect in the repeat runs; inconclusive = weak or mixed curves; inactive = no such curve, though single readings can be large; an effect the other way counts as inactive or inconclusive.

How the values were obtained:
[1] = molecular target: Cytochrome P450 2C9 (Homo sapiens) (UniProt P11712); experiment: Cytochrome P450 Family 2 Subfamily C Member 9 (CYP2C9) small molecule antagonists: luciferase reporter qHTS assay (AID 1671198); as to activity change, negative = inhibition: series mostly up to about 120 µM
Method in brief: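 CYP2C9 activity was measured with a P450-Glo proluciferin substrate. Enzyme–substrate mix was held with compound for 10 min at room temperature, then NADPH regeneration solution was added for 1 h at 37C. Luciferin product was read as luminescence.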

[2] = molecular target: Voltage-gated inwardly rectifying potassium channel KCNH2 (Homo sapiens) (UniProt Q12809); experiment: Human Ether-a-go-go-Related Gene (hERG) channel small molecule antagonists: fluorescence cell-based qHTS assay (AID 1671200);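 as to activity change, negative = inhibition: hERG-expressing U2OS cells given a thallium stimulus after FluxOR II dye loading; series mostly up to about 77 µM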
Method in brief: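 In this thallium-flux screen, overnight-cultured U2OS cells bearing the channel are dye-loaded in darkness for an hour, rested 10 min at room temperature, and then monitored kinetically at 480/540 nm for two minutes post-stimulus.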

[3] = molecular target: Cytochrome P450 3A4 (Homo sapiens) (UniProt P08684); experiment: Cytochrome P450 Family 3 Subfamily A Member 4 (CYP3A4) small molecule antagonists: luciferase reporter qHTS assay (AID 1671201); as to activity change, negative = inhibition: series mostly up to about 120 µM
Method in brief: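 CYP3A4 activity was followed with a P450-Glo proluciferin substrate. Test compounds in DMSO were preincubated 10 min; NADPH regeneration then ran 1 h, and light output was read 20 min after detection reagent.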

[4] = molecular target: Cytochrome P450 1A2 (Homo sapiens) (UniProt P05177); experiment: Cytochrome P450 Family 1 Subfamily A Member 2 (CYP1A2) small molecule antagonists: luciferase reporter qHTS assay (AID 1671199); as to activity change, negative = inhibition: series mostly up to about 120 µM
Method in brief: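 Enzymatic CYP1A2 assay, human, luminescent: 10 min compound–enzyme–substrate preincubation, 1 h NADPH-dependent turnover, 20 min detection step, room temperature throughout. Reduced light indicates lower CYP1A2 activity.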
Also: nearly all actives have a fitted effect of over 50% in size.
Potency is read from the fitted curve at half-maximal effect.

Sequence of Cytochrome P450 3A4 (Homo sapiens) (P08684 whole entry, looked up): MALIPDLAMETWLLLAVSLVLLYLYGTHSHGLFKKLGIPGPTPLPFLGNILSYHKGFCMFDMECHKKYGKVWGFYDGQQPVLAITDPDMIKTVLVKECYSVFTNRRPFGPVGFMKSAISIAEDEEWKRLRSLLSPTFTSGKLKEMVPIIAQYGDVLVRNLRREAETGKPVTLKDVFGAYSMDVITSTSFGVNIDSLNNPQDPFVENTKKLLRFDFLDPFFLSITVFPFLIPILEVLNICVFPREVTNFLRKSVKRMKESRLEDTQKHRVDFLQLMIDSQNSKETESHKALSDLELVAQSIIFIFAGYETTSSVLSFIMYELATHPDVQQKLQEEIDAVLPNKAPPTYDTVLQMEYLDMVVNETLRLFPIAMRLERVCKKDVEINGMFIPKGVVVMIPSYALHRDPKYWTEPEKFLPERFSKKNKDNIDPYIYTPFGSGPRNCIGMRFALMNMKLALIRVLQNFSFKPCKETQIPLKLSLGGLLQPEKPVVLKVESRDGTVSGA
Sequence of Cytochrome P450 1A2 (Homo sapiens) (P05177 whole entry, looked up): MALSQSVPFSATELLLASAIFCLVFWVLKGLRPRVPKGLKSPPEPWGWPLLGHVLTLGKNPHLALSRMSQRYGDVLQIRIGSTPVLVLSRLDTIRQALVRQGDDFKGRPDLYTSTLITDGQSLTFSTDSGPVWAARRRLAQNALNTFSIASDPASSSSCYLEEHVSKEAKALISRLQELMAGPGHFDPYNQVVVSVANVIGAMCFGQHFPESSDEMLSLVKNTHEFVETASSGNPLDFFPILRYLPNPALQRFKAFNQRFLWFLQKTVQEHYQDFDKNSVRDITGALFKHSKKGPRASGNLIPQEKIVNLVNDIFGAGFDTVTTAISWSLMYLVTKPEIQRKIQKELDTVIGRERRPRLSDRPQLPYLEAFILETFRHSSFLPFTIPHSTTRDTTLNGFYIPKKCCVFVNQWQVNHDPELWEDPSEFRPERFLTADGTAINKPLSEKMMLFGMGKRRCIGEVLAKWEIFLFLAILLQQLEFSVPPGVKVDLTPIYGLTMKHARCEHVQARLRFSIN
Sequence of Voltage-gated inwardly rectifying potassium channel KCNH2 (Homo sapiens) (Q12809 whole entry, looked up): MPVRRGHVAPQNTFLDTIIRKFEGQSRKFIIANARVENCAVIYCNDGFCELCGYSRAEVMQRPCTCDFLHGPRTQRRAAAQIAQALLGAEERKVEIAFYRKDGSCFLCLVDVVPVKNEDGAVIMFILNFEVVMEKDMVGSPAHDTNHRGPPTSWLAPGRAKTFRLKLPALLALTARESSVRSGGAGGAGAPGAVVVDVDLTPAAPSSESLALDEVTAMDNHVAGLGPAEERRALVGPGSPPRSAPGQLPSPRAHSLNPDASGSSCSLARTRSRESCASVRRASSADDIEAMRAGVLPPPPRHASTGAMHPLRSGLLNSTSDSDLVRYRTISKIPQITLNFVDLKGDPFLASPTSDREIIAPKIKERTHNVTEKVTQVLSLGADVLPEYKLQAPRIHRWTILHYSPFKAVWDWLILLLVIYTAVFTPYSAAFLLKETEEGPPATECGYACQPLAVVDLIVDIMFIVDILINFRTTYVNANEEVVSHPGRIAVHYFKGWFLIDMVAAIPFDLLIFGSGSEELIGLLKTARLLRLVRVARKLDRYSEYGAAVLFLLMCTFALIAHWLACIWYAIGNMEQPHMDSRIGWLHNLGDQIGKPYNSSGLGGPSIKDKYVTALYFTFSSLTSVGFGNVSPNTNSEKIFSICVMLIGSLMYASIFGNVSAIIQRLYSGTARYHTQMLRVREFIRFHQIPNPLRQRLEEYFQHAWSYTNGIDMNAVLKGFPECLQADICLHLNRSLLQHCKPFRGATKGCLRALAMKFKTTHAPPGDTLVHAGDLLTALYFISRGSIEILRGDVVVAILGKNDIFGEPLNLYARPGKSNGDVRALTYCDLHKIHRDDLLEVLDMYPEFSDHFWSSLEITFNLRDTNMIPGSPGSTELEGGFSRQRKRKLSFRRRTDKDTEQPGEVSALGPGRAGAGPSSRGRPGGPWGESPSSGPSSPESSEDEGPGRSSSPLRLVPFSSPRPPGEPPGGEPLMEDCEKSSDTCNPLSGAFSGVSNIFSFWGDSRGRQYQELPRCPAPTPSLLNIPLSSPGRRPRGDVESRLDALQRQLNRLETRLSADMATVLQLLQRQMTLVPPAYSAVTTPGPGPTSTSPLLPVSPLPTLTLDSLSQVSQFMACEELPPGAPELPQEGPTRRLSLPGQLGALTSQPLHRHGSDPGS
Sequence of Cytochrome P450 2C9 (Homo sapiens) (P11712 whole entry, looked up): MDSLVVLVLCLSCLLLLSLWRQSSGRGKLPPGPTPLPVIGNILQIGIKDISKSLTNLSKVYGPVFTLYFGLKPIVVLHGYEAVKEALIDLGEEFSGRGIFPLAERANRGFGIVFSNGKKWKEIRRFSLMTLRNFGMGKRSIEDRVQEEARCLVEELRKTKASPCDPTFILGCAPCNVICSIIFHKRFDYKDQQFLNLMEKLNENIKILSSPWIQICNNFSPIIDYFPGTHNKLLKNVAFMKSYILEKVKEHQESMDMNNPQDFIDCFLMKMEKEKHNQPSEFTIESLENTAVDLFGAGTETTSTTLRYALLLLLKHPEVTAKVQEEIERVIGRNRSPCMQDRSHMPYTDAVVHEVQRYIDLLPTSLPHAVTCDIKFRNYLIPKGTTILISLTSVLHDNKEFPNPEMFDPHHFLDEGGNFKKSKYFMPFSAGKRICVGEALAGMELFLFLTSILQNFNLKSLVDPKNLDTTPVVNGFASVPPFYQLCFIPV

In the case of O=S(c1cc(Cl)cc(Cl)c1O)c1cc(Cl)cc(Cl)c1O, the Potency [1] is reported as 17.4 µM (active), the Potency [2] is reported as “inactive” and the Potency [3] is reported as “inactive”.

For O=C(NCC1CN(c2ccc(N3CCOCC3=O)cc2)C(=O)O1)c1ccc(Cl)s1 (centres undefined), the Potency [1] was 9.77 µM (active) and the Potency [3] was “inactive”.

For COCC(C)OC(C)=O (centres undefined), the Potency [1] was “inactive”, the Potency [2] was “inactive” and the Potency [3] was “inactive”.

For O=C(O)c1ccco1, the Potency [1] was “inactive”, the Potency [2] was “inactive” and the Potency [3] was “inactive”.

For COC(=O)c1ccc(I)cc1S(=O)(=O)NC(=O)Nc1nc(C)nc(OC)n1, the Potency [1] was 34.1 µM (active), the Potency [2] was “inactive” and the Potency [3] was “inactive”.

For CCCCOC(=O)CCCCCCCC(=O)OCCCC, the Potency [1] was 44.8 µM (active), the Potency [2] was “inactive” and the Potency [3] was “inactive”.

In the case of Nc1cc(C(=O)O)c(O)c(S(=O)(=O)O)c1, the Potency [1] is reported as “inactive”, the Potency [2] is reported as “inactive” and the Potency [3] is reported as “inactive”.

With CCOCC(O)COc1ccc(NC(=O)CC[S+](C)C)cc1 (centres undefined) the Potency [1] was “inactive”, the Potency [2] was “inactive” and the Potency [3] was “inactive”.

With ClCCOCCOCCCl the Potency [1] was “inactive”, the Potency [2] was “inactive” and the Potency [3] was “inactive”.

Compound CN(C)c1ccc(/C=C/c2ccc([N+](=O)[O-])cc2)cc1 has an activity change, negative = inhibition [1] of -1.18% [at 10.5 µM], an activity change, negative = inhibition [2] of 3.51% [at 6.97 µM] and an activity change, negative = inhibition [3] of 3.87% [at 10.5 µM].

For CCCCCCCCCCCCN1CCCCCC1=O, the Potency [1] was 31.7 µM (active) and the Potency [3] was “inactive”.

For COc1cc2nc(N3CCN(C(=O)C4COc5ccccc5O4)CC3)nc(N)c2cc1OC (centres undefined), the Potency [4] was “inactive”.

In the case of O=C(O)CC(=O)C(=O)O, the Potency [1] is reported as “inactive”, the Potency [2] is reported as “inactive” and the Potency [3] is reported as “inactive”.

In the case of COS(=O)(=O)C(F)(F)F, the Potency [1] is reported as “inactive”, the Potency [2] is reported as “inactive” and the Potency [3] is reported as “inactive”.

In the case of COc1cccc(N(C)C(=S)Oc2ccc3c(c2)CCCC3)n1, the Potency [4] is reported as 24.5 µM (active) and the Potency [2] is reported as “inactive”.

For CC(C)C[C@H]1C(=O)N2CCC[C@H]2[C@]2(O)O[C@](NC(=O)[C@@H]3C=C4c5cccc6[nH]c(Br)c(c56)C[C@H]4N(C)C3)(C(C)C)C(=O)N12, the Potency [4] was “inactive” and the Potency [2] was “inactive”.

In the case of COc1cc(C(=O)OCCCN2CCCN(CCCOC(=O)c3cc(OC)c(OC)c(OC)c3)CC2)cc(OC)c1OC, the Potency [4] is reported as “inactive”.

For Cc1cccc(C)c1NC(=O)CN(CC(=O)O)CC(=O)O, the Potency [1] was “inactive” and the Potency [3] was “inactive”.

With Cc1ccc(C(=O)Oc2ccc(C(O)CNC(C)(C)C)cc2OC(=O)c2ccc(C)cc2)cc1 (centres undefined) the Potency [4] was “inactive”.

In the case of CC(CC=O)c1ccccc1 (centres undefined), the Potency [1] is reported as 31.7 µM (active), the Potency [2] is reported as “inactive” and the Potency [3] is reported as 20 µM (active).

With O=C1C(O)=C(O)C(=O)C(O)=C1O the Potency [1] was “inactive”, the Potency [2] was “inactive” and the Potency [3] was “inactive”.

In the case of COc1ccc(S(=O)(=O)N2C(=O)[C@@](c3ccccc3OC)(N3C[C@H](O)C[C@H]3C(=O)N(C)C)c3cc(Cl)ccc32)c(OC)c1, the Potency [1] is reported as 39.9 µM (active) and the Potency [3] is reported as 0.0894 µM (active).

CN(C)CCN(Cc1ccccc1)c1ccccn1 was tested, and the Potency [1] was “inactive”, the Potency [2] was 9.52 µM (active) and the Potency [3] was “inactive”.

With CN(C)C(=O)NC1(c2ccccc2)CCN(CC[C@@]2(c3ccc(F)c(F)c3)CN(C(=O)c3ccccc3)CCO2)CC1 the Potency [4] was “inactive”.

CC(C)(O)c1ccc(CNC(=O)c2cccnc2Oc2ccc(F)cc2)cc1 was tested, and the Potency [1] was 22.4 µM (active), the Potency [2] was “inactive” and the Potency [3] was 31.7 µM (active).

CCCCCCCCCOS(=O)(=O)O was tested, and the Potency [1] was 22.4 µM (active), the Potency [2] was “inactive” and the Potency [3] was “inactive”.

In the case of Cc1ncc(CO)c(C=O)c1O, the Potency [1] is reported as “inactive”, the Potency [2] is reported as “inactive” and the Potency [3] is reported as “inactive”.

CC1=CC[C@H](C(C)C)C=C1 was tested, and the Potency [1] was 39.9 µM (active) and the Potency [3] was 28.3 µM (active).

For C=CC(=O)OCCOCCOC(=O)C=C, the Potency [1] was “inactive” and the Potency [3] was “inactive”.

CCCn1cnc2c1c(=O)n(CCCCC(C)=O)c(=O)n2C was tested, and the Potency [1] was “inactive”, the Potency [2] was “inactive” and the Potency [3] was “inactive”.

With CCCCCCCC#N the Potency [1] was “inactive”, the Potency [2] was “inactive” and the Potency [3] was “inactive”.

With C=C1[C@H]2CC[C@@H]3[C@H]2C(C)(C)CCC[C@]13C the Potency [1] was “inactive”, the Potency [2] was “inactive” and the Potency [3] was “inactive”.

For CCOC(=O)C1=C[C@]2(CC)CCCN3CCc4c(n1c1ccccc41)[C@@H]32, the Potency [4] was “inactive” and the Potency [2] was 0.151 µM (active).

With CCOC(=O)c1cccnc1 the Potency [1] was “inactive”, the Potency [2] was “inactive” and the Potency [3] was “inactive”.

With CCCCCCCN the Potency [1] was “inactive” and the Potency [3] was “inactive”.

In the case of CCN(CC)CCNC(=O)c1cc(Br)c(N)cc1OC, the Potency [1] is reported as “inactive” and the Potency [3] is reported as “inactive”.
